{"source": "PubChem BioAssay (NCATS)", "note": "“And” between values parts separate entries of the source, which are not always exact repeats. Equal entries are not always repeated. Inconclusive results are not listed. The source made the active and inactive calls. The call rests on the fitted dose curve; in most records, active means well fitted inhibition curve with a large enough effect in the signal ratio, with a control signal flat (not every such curve was filed as active); inconclusive means small, poorly fitted or top-dose-only effect, or effect the other way, or a change in a side signal; inactive means flat fitted curve, though single readings scatter; the % refers to the signal ratio. On the % scale 0 is the no-effect control and ±100 the full control effect."}
{"biological_target": "Thyroid hormone receptor beta (Homo sapiens) (UniProt P10828)", "sequence (P10828 whole entry, looked up)": "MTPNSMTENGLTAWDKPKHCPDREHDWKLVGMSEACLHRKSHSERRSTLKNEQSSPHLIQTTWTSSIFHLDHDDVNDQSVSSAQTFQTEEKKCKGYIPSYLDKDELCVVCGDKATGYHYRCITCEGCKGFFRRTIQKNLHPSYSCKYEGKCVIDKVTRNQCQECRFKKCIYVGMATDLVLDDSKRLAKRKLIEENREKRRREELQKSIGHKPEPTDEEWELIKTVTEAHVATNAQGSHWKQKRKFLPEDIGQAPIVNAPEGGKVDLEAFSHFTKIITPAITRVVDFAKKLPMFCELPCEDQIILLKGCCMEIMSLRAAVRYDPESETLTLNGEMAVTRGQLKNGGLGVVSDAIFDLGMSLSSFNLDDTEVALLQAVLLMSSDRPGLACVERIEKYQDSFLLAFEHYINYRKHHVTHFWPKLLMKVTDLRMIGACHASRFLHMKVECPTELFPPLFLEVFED", "test": "qHTS assay for small molecule antagonists of thyroid hormone receptor beta signaling (AID 588547);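 further: cells stimulated with 0.4 nM T3 agonist during compound exposure; series mostly up to about 77 µM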", "settings": "TR-UAS-bla HEK293, beta-lactamase ratio, antagonist mode, 18 h", "text": "NIH Chemical Genomics Center [NCGC] U.S. Environmental Protection Agency [EPA] National Institutes of Environmental Health Sciences [NIEHS] National Toxicology Program [NTP] NCGC Assay Overview Thyroid hormone receptor (TR) belongs to nuclear hormone receptor superfamily. There are two subtypes for TR: TR-alpha and TR-beta. TR-beta plays a major role in regulating plasma cholesterol levels and it mediates the biological activities of thyroid hormone. Screening environmental chemicals on TR-beta signaling will provide important information for the mechanism of compound action.\nNCGC Assay Protocol Summary Using a beta-lactamase reporter-gene under control of the TR response element, a cell-based assay [GeneBLAzer TR-UAS-bla-GripTite assay developed by Invitrogen] was used to measure TR-beta signaling in antagonist mode. TR-UAS-bla-GripTite HEK 293 cells were used with assay medium containing 2% charcoal/dextran FBS, 0.1 mM NEAA and 1 mM sodium pyruvate. The assay was performed in clear bottom black Greiner 1536-well plates. Library compounds were measured for their ability to inhibit the reporter gene activity. Compounds were screened in a titration series in 1536-well format. The fluorescence intensity (405 nm excitation, 460/530 nm emission) was measured using an EnVision plate reader. […] Concentration-response titration points for each compound were fitted to the Hill equation yielding concentrations of half-maximal inhibition (IC50) and maximal response (efficacy) values. qHTS protocol for TR-beta beta-lactamase assay in antagonist mode [Step] [Parameter] [Value] [Description] 1. Reagent; 5 uL; 2500 cells/well 2. Incubation; 37 C for 4 hrs 3. Compounds; 23 nL; 0.59 nM to 92 uM 4. Controls (DMSO); 23 nL 5. Agonist (Stimulator); 1uL; T3 at 0.4nM (final) concentrations 6. Incubation; 37 C for 18 hrs 7. Detection reagent; 1 uL of CCF4-dye 8. Incubation; RT for 2 hrs 9. Detection; Fluorescence; Envision plate reader"}
{"smiles": "CC(C)C(C)(C)C(C)(C)C(C)(C)S", "activity change % (negative = inhibition)": "1.2% (inactive) and -6.79% (inactive)"}
{"smiles": "O=C(Oc1ccccc1)c1cccc(C(=O)Oc2ccccc2)c1", "activity change % (negative = inhibition)": "0.996% (inactive)"}
{"smiles": "Brc1ccccc1-c1ccccc1", "activity change % (negative = inhibition)": "-16.6% (inactive)"}
{"smiles": "OCCOCCN1CCN(C(c2ccccc2)c2ccc(Cl)cc2)CC1", "note": "(centres undefined)", "activity change % (negative = inhibition)": "-10.5% (inactive)"}
{"smiles": "CC(=O)OC/C=C(C)/C=C/C=C(C)/C=C/C1=C(C)CCCC1(C)C", "activity change % (negative = inhibition)": "1.82% (inactive)"}
{"smiles": "C1=CC2C3C=CC(C3)C2C1", "note": "(centres undefined)", "activity change % (negative = inhibition)": "2.01% (inactive)"}
{"smiles": "O=C(Oc1ccccc1)c1ccccc1O", "activity change % (negative = inhibition)": "-5.55% (inactive) and -2.84% (inactive)"}
{"smiles": "Cc1ccc(O)cc1", "activity change % (negative = inhibition)": "-4.08% (inactive)"}
{"smiles": "COc1cc(C=O)ccc1O", "activity change % (negative = inhibition)": "9.41% (inactive) and -10.4% (inactive)"}
{"smiles": "COC(=O)c1c(Cl)c(Cl)c(C(=O)OC)c(Cl)c1Cl", "activity change % (negative = inhibition)": "3.31% (inactive)"}
{"smiles": "OCc1c[nH]c2ccccc12", "activity change % (negative = inhibition)": "13% (inactive)"}
{"smiles": "CCCCC(CC)COC(=O)c1ccccc1C(=O)O", "note": "(centres undefined)", "activity change % (negative = inhibition)": "-5.5% (inactive) and 6.91% (inactive)"}
{"smiles": "CCCC(=O)c1cc(O)c(O)cc1O", "activity change % (negative = inhibition)": "-21% (inactive)"}
{"smiles": "Cc1cc(C(C)(C)C)c(O)c(C(C)(C)C)c1", "activity change % (negative = inhibition)": "-7.42% (inactive)"}
{"smiles": "CC(C)(C)c1ccc(O)c(O)c1", "activity change % (negative = inhibition)": "-12.4% (inactive) and -14.4% (inactive)"}
{"smiles": "CN1C(=O)c2ccccc2C1=O", "activity change % (negative = inhibition)": "-4.79% (inactive)"}
{"smiles": "Nc1cccc2c(N)cccc12", "activity change % (negative = inhibition)": "0% (inactive) and 7.22% (inactive)"}
{"smiles": "CCCCCCCCCCCC[N+](C)(C)Cc1ccccc1", "activity change % (negative = inhibition)": "-19.6% (inactive)"}
{"smiles": "O=C(NO)c1ccccc1", "activity change % (negative = inhibition)": "-5.82% (inactive)"}
